A selection: hits, their analogues and other compounds. The true share with any hit is near 2.9%.
Peg3 prom inh – reduces Peg3 promoter-driven luciferase expression in HeLa | hit rate 1.7% among 360,000 | inhibition, % at 20 µM | HeLa PEG-Prom luciferase reporter, luminescence, overnight;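 active = inhibition of at least 50% at 20 µM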
KKLEB tox – counter-screen for CF NF-kB inhibitors: cytotoxicity. KKLEB CF airway cells viability, ATPlite luminescence, overnight; stronger effect = lower value; cells stimulated with P. aeruginosa culture filtrate. hit rate 0.36% among 360,000. activity change (cytotoxicity), % at 5 µM;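 active = corrected activity change at or below -50% at 5 µM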
HIF-2a inh – inhibitors of HIF-2a. 786-0 RCC cells HIF-2a reporter, luciferase luminescence, overnight. inhibition, % at 18.8 µM. hit rate 0.72% among 360,000. AID 624352;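 active = inhibition of the luminescence signal of 40% or more relative to plate controls, in a single-dose primary screen at 18.75 µM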
Shn3 inh set2 – inhibitors of Schnurri-3 3'UTR reporter in osteoblasts | hit rate 0.52% among 360,000 | Clone20 osteoblast Shn3 3'UTR firefly luciferase, 24 h | inhibition, % at 12.5 µM | AID 588674;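 active = mean inhibition of at least 75% with every replicate also reaching 75%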;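 note: 0% = median of neutral control wells and 100% = pilot-screen positive control compound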
LMP1 NFkB inh – Epstein-Barr LMP1 NF-kappaB reporter inhibition | LMP1-induced NF-kappaB luciferase reporter cells, luminescence | inhibition, % at 12.5 µM | hit rate 0.69% among 350,000; in the data active = inhibition above about 41%;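 note: 0% = neutral control wells and 100% = reference inhibitor control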
CF NFkB inh – inhibitors of cystic fibrosis induced NF-kB. hit rate 0.86% among 360,000. inhibition, % at 5 µM. AID 588850. KKLEB NF-kB-GFP reporter, PAF-induced, GFP fluorescence overnight;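 active = at least 50% inhibition at 5 µM, scaled per plate between neutral and stimulator controls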;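 note: PAF is a Pseudomonas aeruginosa culture filtrate used as stimulus; plate controls were PAF-stimulated DMSO wells for no effect and unstimulated DMSO wells for full effect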
* hit, by the source's call.

Screening COc1ccc(-c2nn(-c3ccccc3)cc2/C=N/Nc2ccc(S(N)(=O)=O)cc2[N+](=O)[O-])cc1OC returned Peg3 prom inh 27, KKLEB tox -66*, HIF-2a inh 10, Shn3 inh set2 12, LMP1 NFkB inh 9 and CF NFkB inh 58*.
O=C1NC2CCCCC2C(=O)N1OS(=O)(=O)c1ccccc1 (stereo unspecified) was read as Peg3 prom inh 51*, KKLEB tox -18, HIF-2a inh 12, Shn3 inh set2 29, LMP1 NFkB inh 0 and CF NFkB inh 12.
COc1ncnc2c1ncn2CCCNCC(c1ccccc1)c1ccccc1 was read as Peg3 prom inh -1, KKLEB tox 2, HIF-2a inh -4, Shn3 inh set2 13, LMP1 NFkB inh -1 and CF NFkB inh -10.
Cc1ccc(-c2nnc(SCC(=O)NC3CCS(=O)(=O)C3)nc2-c2ccc(C)cc2)cc1 (stereo unspecified) was read as Peg3 prom inh 11, KKLEB tox 1, HIF-2a inh 7, Shn3 inh set2 9, LMP1 NFkB inh 3 and CF NFkB inh 14.
`CC(NC(=O)c1ccc(S(=O)(=O)C(F)F)cc1)c1ccccc1` (stereo unspecified) gave Peg3 prom inh 5, KKLEB tox -4, HIF-2a inh 0, Shn3 inh set2 -1, LMP1 NFkB inh 0 and CF NFkB inh -13.
C=CCn1c(SC(F)F)nc2scc(-c3ccco3)c2c1=O was read as Peg3 prom inh 74*, KKLEB tox 4, HIF-2a inh -8, Shn3 inh set2 -24, LMP1 NFkB inh -38 and CF NFkB inh 4.
COc1ccc(S(=O)(=O)NCC(c2ccc3c(c2)OCO3)N2CCN(c3ccccc3)CC2)cc1 (stereo unspecified) was read as Peg3 prom inh 20, KKLEB tox 5, HIF-2a inh 10, Shn3 inh set2 -4, LMP1 NFkB inh 1 and CF NFkB inh -17.
O=C(O)c1cccc(NC2=C(n3nnc4ccccc43)C(=O)c3ccccc3C2=O)c1 was read as Peg3 prom inh -15, KKLEB tox -10, HIF-2a inh -42, Shn3 inh set2 -9, LMP1 NFkB inh 0 and CF NFkB inh 6.
`O=C(Nc1ccc2c(c1)OCCO2)C1c2ccccc2OCC(=O)N1CCc1ccccc1` (stereo unspecified) gave HIF-2a inh -8.
CCc1nn2cc(-c3ccccc3)nc2s1 was read as Peg3 prom inh 35, KKLEB tox -31, HIF-2a inh 22, Shn3 inh set2 36, LMP1 NFkB inh 66* and CF NFkB inh -25.
`COc1cccc(C(=O)NC(C)CCc2ccccc2)c1` (stereo unspecified) gave Peg3 prom inh -14, KKLEB tox -2, HIF-2a inh -9, Shn3 inh set2 8, LMP1 NFkB inh 2 and CF NFkB inh -1.
`Cc1ccnc(NC(=O)c2ccccc2NC(=O)c2ccccc2)c1` gave Peg3 prom inh -23, KKLEB tox 0, HIF-2a inh -33, Shn3 inh set2 -4, LMP1 NFkB inh 0 and CF NFkB inh 5.
`CCOc1ccc(/C=N/NS(=O)(=O)c2ccc(C)cc2)cc1OC` gave Peg3 prom inh 21, KKLEB tox 6, HIF-2a inh 19, Shn3 inh set2 7, LMP1 NFkB inh 0 and CF NFkB inh 5.
Screening Cn1cc(S(=O)(=O)N2CCN(C(=O)c3ccco3)CC2)c(=O)n(C)c1=O returned Peg3 prom inh 13, KKLEB tox 10, HIF-2a inh 16, Shn3 inh set2 17, LMP1 NFkB inh 88* and CF NFkB inh -19.
Screening Cn1/c(=N/NC(=O)c2ccccc2Br)sc2ccccc21 returned Peg3 prom inh -119, KKLEB tox 17, HIF-2a inh -204, Shn3 inh set2 -74, LMP1 NFkB inh 49* and CF NFkB inh -6.
Screening Nc1nc(-c2ccc(F)cc2)cc(C(F)(F)F)n1 returned Peg3 prom inh -13, KKLEB tox -15, HIF-2a inh 7, Shn3 inh set2 -3, LMP1 NFkB inh 1 and CF NFkB inh 23.
Screening CC(=O)c1cc2cccc(OC3(C)CCN(Cc4ccc5ccccc5c4)C3)c2o1 (stereo unspecified) returned Peg3 prom inh -3, KKLEB tox -8, HIF-2a inh -1, Shn3 inh set2 14 and CF NFkB inh -9.
For COc1cc2ccccc2cc1C(=O)Nc1sc2c(c1C(N)=O)CCN(C(C)C)C2 the results were Peg3 prom inh 101*, KKLEB tox -23, HIF-2a inh 8, Shn3 inh set2 5, LMP1 NFkB inh -18 and CF NFkB inh 29.
Screening CCn1cc(CN(C)S(=O)(=O)c2ccc3ccccc3c2)c(C)n1 returned Peg3 prom inh 10, KKLEB tox -10, HIF-2a inh 6, Shn3 inh set2 90*, LMP1 NFkB inh 23 and CF NFkB inh -3.
Screening CC1=NOC(=O)/C1=C\c1ccc(-c2ccc(Cl)cc2Cl)o1 returned Peg3 prom inh 108*, KKLEB tox -3, HIF-2a inh 56*, Shn3 inh set2 13, LMP1 NFkB inh 3 and CF NFkB inh -26.
`Cn1cnc([N+](=O)[O-])c1S(=O)(=O)c1ccc(Cl)cc1` gave Peg3 prom inh 104*, KKLEB tox 7, HIF-2a inh 25, Shn3 inh set2 13, LMP1 NFkB inh -2 and CF NFkB inh -13.
For COc1ccc(/C=C/c2ccc3cccc(O)c3n2)c(OC)c1OC the results were Peg3 prom inh 86*, KKLEB tox -15, HIF-2a inh -187, Shn3 inh set2 19, LMP1 NFkB inh -4 and CF NFkB inh -27.
For CNc1ccc(/C=C/C(=O)c2cccc3ccccc23)cc1[N+](=O)[O-] the results were Peg3 prom inh 67*, KKLEB tox -36, HIF-2a inh -63, Shn3 inh set2 22, LMP1 NFkB inh 2 and CF NFkB inh 14.
For CC(C)c1ccc2c(c1)C1(NN=C(c3ccccc3)S1)C(=O)N2 (stereo unspecified) the results were Peg3 prom inh -65, KKLEB tox 4, HIF-2a inh -238, Shn3 inh set2 63, LMP1 NFkB inh 9 and CF NFkB inh -2.
CCc1ccc(S(=O)(=O)/N=C2/C=C(Sc3ncn[nH]3)C(=O)c3ccccc32)cc1 was read as Peg3 prom inh 102*, KKLEB tox -42, HIF-2a inh 89*, Shn3 inh set2 98*, LMP1 NFkB inh 24 and CF NFkB inh 81*.
CCCc1cnc(Nc2nc(C(N)Cc3ccc(C(F)(F)F)cc3)cs2)nc1 (stereo unspecified) was read as Peg3 prom inh 96*, KKLEB tox -7, HIF-2a inh 27, Shn3 inh set2 -7 and CF NFkB inh 17.

High-throughput results from PubChem BioAssay.
